Laboratory results from PubChem BioAssay (NCI).
The panel holds about 79,000 compounds, 15% with a hit somewhere; the sample as a whole holds those more often. Unmarked numbers belong to inactive results. Calls of active or inactive are those of the source. Cut-off read from the data, not from the text of the source: active = growth inhibition above about 70%; inactive = the rest.

Assay: NCI Yeast Anticancer Drug Screen. Data for the mec2-1 strain (AID 157)
Conditions: S. cerevisiae mec2-1 strain, at 11.0 µM, hits give high values
Procedure, shortened: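 Readout is yeast growth inhibition, normalised to vehicle-treated controls, in the mec2-1 strain exposed to compound.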
In the case of `S=C(S)NN1CCOCC1`, the growth inhibition is reported as 32%.
`COc1cc2c3c(cccc3c1)C(=O)N(CCN(C)C)C2=O` showed a growth inhibition of -23%.
For `COC(=O)C1=C(C)NC(C)=C(C(=O)OCCCN2CCC(c3ccccc3)(c3ccccc3)CC2)C1c1cccc([N+](=O)[O-])c1` (stereo not given), the growth inhibition was 98% (active).
Work on `c1ccc2c(c1)Oc1cccc3cccc-2c13` yielded a growth inhibition of -3%.
Work on `CN(C)CCOc1ccc2c(c1)C/C(=C/c1ncc([N+](=O)[O-])n1C)C2=O` yielded a growth inhibition of 53%.
For `Cc1ccc(CCC2=CCCc3c2ccc2ccccc32)cc1`, the growth inhibition was -5%.
In the case of `CNC(=O)OCc1c(COC(=O)NC)c(-c2ccc(Cl)c(Cl)c2)n2c1CCC2`, the growth inhibition is reported as -32%.
For `Clc1ccccc1C1OC1c1ccccc1Cl` (stereo not given), the growth inhibition was -94%.
Work on `O=[N+]([O-])c1cc(CCl)ccc1CCl` yielded a growth inhibition of 37%.
Compound `O=C1C=CC(=O)c2c(O)c(Nc3ccc(OC(F)(F)F)cc3)c(Cl)c(O)c21` has a growth inhibition of 8%.
In the case of `S=c1[nH]nc(Nc2ccc(Cl)cc2)s1`, the growth inhibition is reported as -6%.
In the case of `Cn1ccnc1Oc1ccc(Cl)cc1`, the growth inhibition is reported as 4%.
`BrCc1cccc2ccc3cccc(CBr)c3c12` showed a growth inhibition of -2%.
Work on `O=C1c2ccccc2-c2nc3ccccc3nc21` yielded a growth inhibition of -41%.
For `CCCCCCCCCCCCCCCCCCNC`, the growth inhibition was -3%.
`Oc1ccc(NCn2c(=S)sc3ccccc32)cc1` gave a growth inhibition of 26%.
With `O=C1C2CC[C@@H]3C(=O)C(Cl)(Cl)[C@@H]3CCC2C1(Cl)Cl` (stereo not given in full) the growth inhibition was 11%.
For `CC[n+]1ccc2c(C)c3[nH]c4ccc(O)cc4c3c(C)c2c1`, the growth inhibition was 0%.
Compound `Cc1ccc(-n2cc(-c3ccc(Cl)cc3)c(C#N)c2N)cc1` has a growth inhibition of -4%.
Compound `CC(=O)[O][Bi]([c]1ccccc1)[c]1ccccc1` has a growth inhibition of 40%.
`CC1=C(SCCO)C(=O)c2ccccc2C1=O` gave a growth inhibition of 0%.
`C/C(=N\O)C1CC2C=C(C#N)C1N(Cc1ccccc1)C2` (stereo not given) gave a growth inhibition of 4%.
Work on `CC(Br)C(=O)c1ccc2cc(Br)c3ccccc3c2c1` (stereo not given) yielded a growth inhibition of 6%.
`Nc1nc(-c2cccnc2)cc(-c2cc(-c3cccnc3)nc(N)n2)n1` gave a growth inhibition of -1%.
For `CC(C)=CC(=O)O[C@@H]1CC(C)(C)CC2C3=CCC4[C@]56CC[C@](O)(OC5)C(C)(C)C6CC[C@@]4(C)C3(C)CC[C@]21C(=O)O` (stereo not given in full), the growth inhibition was 69%.
With `CCC(C)COC(=O)c1ccc(N=Cc2ccc(C=Nc3ccc(C(=O)OCC(C)CC)cc3)cc2)cc1` (stereo not given) the growth inhibition was 3%.
With `Oc1cccc2c(Cl)ccnc12` the growth inhibition was 99% (active).
Compound `O=C(O)c1cccc(-c2c3ccc(=O)cc-3oc3cc(O)ccc23)c1` has a growth inhibition of 36%.
With `CN(CCc1ccccn1)c1ccc2c(c1)Cc1ccccc1-2` the growth inhibition was 26%.
Compound `Cc1cc(S(=O)(=O)/N=C(/NN)NNc2cccc(C(F)(F)F)n2)c(S)cc1Cl` has a growth inhibition of -3%.
`O=C1C2C(C(=O)N1c1ccc(OCc3ccccc3)cc1)C1c3ccccc3C2C2CCCCN21` (stereo not given) showed a growth inhibition of -6%.
For `Nc1ccccc1CC(O)C(=O)O` (stereo not given), the growth inhibition was 14%.
With `O=C(O)C1CCCCC1c1c2ccc(=O)c(O)c-2oc2c(O)c(O)ccc12` (stereo not given) the growth inhibition was -13%.
Compound `Cc1ccc2ccc(O)cc2c1` has a growth inhibition of -32%.
Compound `O=C1C(=O)c2ccccc2C=C1[N+](=O)[O-]` has a growth inhibition of 13%.
In the case of `COC(=O)c1ccc(NCC2=CC(=O)C=CC2=O)cc1O`, the growth inhibition is reported as 70% (active).
In the case of `C(CCSC1=NCCN1)CSC1=NCCN1` (tested in a mixture with another compound), the growth inhibition is reported as 94% (active).
For `N#Cc1c(N)[nH]c2ccc(Sc3ccccc3)cc12`, the growth inhibition was 6%.
Compound `CCNc1nnc(CSc2nc(-c3ccccc3)c(-c3ccccc3)[nH]2)s1` has a growth inhibition of -8%.
Compound `CC[C@@]1(O)C(=O)OCc2c1cc1n(c2=O)Cc2cc3c(N)cccc3nc2-1` has a growth inhibition of 18%.

Same assay, conditions: S. cerevisiae mec2-1 strain, at 33.0 µM, hits give high values
For `S=C(S)NN1CCOCC1`, the growth inhibition was 28%.
`COc1cc2c3c(cccc3c1)C(=O)N(CCN(C)C)C2=O` showed a growth inhibition of -19%.
With `COC(=O)C1=C(C)NC(C)=C(C(=O)OCCCN2CCC(c3ccccc3)(c3ccccc3)CC2)C1c1cccc([N+](=O)[O-])c1` (stereo not given) the growth inhibition was 98% (active).
`c1ccc2c(c1)Oc1cccc3cccc-2c13` gave a growth inhibition of 2%.
In the case of `CN(C)CCOc1ccc2c(c1)C/C(=C/c1ncc([N+](=O)[O-])n1C)C2=O`, the growth inhibition is reported as 88% (active).
In the case of `Cc1ccc(CCC2=CCCc3c2ccc2ccccc32)cc1`, the growth inhibition is reported as -4%.
In the case of `CNC(=O)OCc1c(COC(=O)NC)c(-c2ccc(Cl)c(Cl)c2)n2c1CCC2`, the growth inhibition is reported as 85% (active).
Work on `Clc1ccccc1C1OC1c1ccccc1Cl` (stereo not given) yielded a growth inhibition of -75%.
For `O=[N+]([O-])c1cc(CCl)ccc1CCl`, the growth inhibition was 93% (active).
In the case of `O=C1C=CC(=O)c2c(O)c(Nc3ccc(OC(F)(F)F)cc3)c(Cl)c(O)c21`, the growth inhibition is reported as 78% (active).
Compound `S=c1[nH]nc(Nc2ccc(Cl)cc2)s1` has a growth inhibition of 3%.
In the case of `Cn1ccnc1Oc1ccc(Cl)cc1`, the growth inhibition is reported as 17%.
Work on `BrCc1cccc2ccc3cccc(CBr)c3c12` yielded a growth inhibition of -3%.
Work on `O=C1c2ccccc2-c2nc3ccccc3nc21` yielded a growth inhibition of 50%.
In the case of `CCCCCCCCCCCCCCCCCCNC`, the growth inhibition is reported as 18%.
For `Oc1ccc(NCn2c(=S)sc3ccccc32)cc1`, the growth inhibition was 84% (active).
`O=C1C2CC[C@@H]3C(=O)C(Cl)(Cl)[C@@H]3CCC2C1(Cl)Cl` (stereo not given in full) gave a growth inhibition of 21%.
In the case of `CC[n+]1ccc2c(C)c3[nH]c4ccc(O)cc4c3c(C)c2c1`, the growth inhibition is reported as 6%.
Compound `Cc1ccc(-n2cc(-c3ccc(Cl)cc3)c(C#N)c2N)cc1` has a growth inhibition of -4%.
With `CC(=O)[O][Bi]([c]1ccccc1)[c]1ccccc1` the growth inhibition was 90% (active).
`CC1=C(SCCO)C(=O)c2ccccc2C1=O` showed a growth inhibition of 13%.
Work on `C/C(=N\O)C1CC2C=C(C#N)C1N(Cc1ccccc1)C2` (stereo not given) yielded a growth inhibition of 4%.
`CC(Br)C(=O)c1ccc2cc(Br)c3ccccc3c2c1` (stereo not given) showed a growth inhibition of 6%.
Work on `Nc1nc(-c2cccnc2)cc(-c2cc(-c3cccnc3)nc(N)n2)n1` yielded a growth inhibition of 0%.
With `CC(C)=CC(=O)O[C@@H]1CC(C)(C)CC2C3=CCC4[C@]56CC[C@](O)(OC5)C(C)(C)C6CC[C@@]4(C)C3(C)CC[C@]21C(=O)O` (stereo not given in full) the growth inhibition was 88% (active).
`CCC(C)COC(=O)c1ccc(N=Cc2ccc(C=Nc3ccc(C(=O)OCC(C)CC)cc3)cc2)cc1` (stereo not given) gave a growth inhibition of 4%.
With `Oc1cccc2c(Cl)ccnc12` the growth inhibition was 97% (active).
For `O=C(O)c1cccc(-c2c3ccc(=O)cc-3oc3cc(O)ccc23)c1`, the growth inhibition was 84% (active).
With `CN(CCc1ccccn1)c1ccc2c(c1)Cc1ccccc1-2` the growth inhibition was 20%.
Work on `Cc1cc(S(=O)(=O)/N=C(/NN)NNc2cccc(C(F)(F)F)n2)c(S)cc1Cl` yielded a growth inhibition of -7%.
Compound `O=C1C2C(C(=O)N1c1ccc(OCc3ccccc3)cc1)C1c3ccccc3C2C2CCCCN21` (stereo not given) has a growth inhibition of 2%.
Compound `Nc1ccccc1CC(O)C(=O)O` (stereo not given) has a growth inhibition of 30%.
In the case of `O=C(O)C1CCCCC1c1c2ccc(=O)c(O)c-2oc2c(O)c(O)ccc12` (stereo not given), the growth inhibition is reported as 46%.
With `Cc1ccc2ccc(O)cc2c1` the growth inhibition was -42%.
With `O=C1C(=O)c2ccccc2C=C1[N+](=O)[O-]` the growth inhibition was 18%.
For `COC(=O)c1ccc(NCC2=CC(=O)C=CC2=O)cc1O`, the growth inhibition was 97% (active).
With `C(CCSC1=NCCN1)CSC1=NCCN1` (tested in a mixture with another compound) the growth inhibition was 99% (active).
For `N#Cc1c(N)[nH]c2ccc(Sc3ccccc3)cc12`, the growth inhibition was 93% (active).
For `CCNc1nnc(CSc2nc(-c3ccccc3)c(-c3ccccc3)[nH]2)s1`, the growth inhibition was 73% (active).
`CC[C@@]1(O)C(=O)OCc2c1cc1n(c2=O)Cc2cc3c(N)cccc3nc2-1` gave a growth inhibition of 23%.
